Measured values: publication PMC4336329 (PLoS ONE, 2015)
In all, about 310,000 compounds went through this assay and about 14,000 (4.5%) showed an effect of 50% or more. Effects have a minus sign here. Only a selection was taken, and strong results are over-represented in it overall.

target: human ether-à-go-go-related gene (hERG) potassium channel (human, UniProt Q12809); assay: primary screen, population patch clamp on CHO cells stably expressing hERG; higher = less effect of the substance
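Further: peak tail current of the secondary pulse compared with the same well before compound.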

Chain of human ether-à-go-go-related gene (hERG) potassium channel (Q12809 whole entry, looked up): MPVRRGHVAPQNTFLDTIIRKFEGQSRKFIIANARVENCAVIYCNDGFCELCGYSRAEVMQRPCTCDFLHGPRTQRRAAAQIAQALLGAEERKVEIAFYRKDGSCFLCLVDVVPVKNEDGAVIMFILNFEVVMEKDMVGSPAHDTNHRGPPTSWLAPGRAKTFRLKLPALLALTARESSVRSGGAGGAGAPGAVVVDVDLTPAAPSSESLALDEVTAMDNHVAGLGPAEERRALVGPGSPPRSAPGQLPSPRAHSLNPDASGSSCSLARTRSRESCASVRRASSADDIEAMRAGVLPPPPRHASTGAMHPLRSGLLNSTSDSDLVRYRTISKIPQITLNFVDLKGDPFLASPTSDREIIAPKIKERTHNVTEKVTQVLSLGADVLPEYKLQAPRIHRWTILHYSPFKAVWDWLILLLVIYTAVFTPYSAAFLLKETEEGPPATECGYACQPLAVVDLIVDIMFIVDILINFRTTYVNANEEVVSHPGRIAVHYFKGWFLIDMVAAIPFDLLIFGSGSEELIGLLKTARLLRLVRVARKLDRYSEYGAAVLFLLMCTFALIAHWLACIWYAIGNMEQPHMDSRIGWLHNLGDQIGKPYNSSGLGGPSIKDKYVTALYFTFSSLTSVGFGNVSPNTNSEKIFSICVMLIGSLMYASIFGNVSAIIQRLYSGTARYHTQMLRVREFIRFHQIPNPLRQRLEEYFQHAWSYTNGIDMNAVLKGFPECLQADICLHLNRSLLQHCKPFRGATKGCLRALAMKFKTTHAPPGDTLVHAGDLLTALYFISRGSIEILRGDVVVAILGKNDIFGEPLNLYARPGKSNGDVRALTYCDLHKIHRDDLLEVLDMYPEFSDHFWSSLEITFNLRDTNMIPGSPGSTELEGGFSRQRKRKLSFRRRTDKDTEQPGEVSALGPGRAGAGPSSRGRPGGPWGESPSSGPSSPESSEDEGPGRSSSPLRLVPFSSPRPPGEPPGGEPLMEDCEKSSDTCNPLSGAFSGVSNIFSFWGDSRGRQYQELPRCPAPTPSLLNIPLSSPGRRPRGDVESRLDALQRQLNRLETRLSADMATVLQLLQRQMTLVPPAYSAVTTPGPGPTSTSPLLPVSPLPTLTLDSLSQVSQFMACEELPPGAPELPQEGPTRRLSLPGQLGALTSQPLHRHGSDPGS

Row | SMILES | hERG current change (%, negative = inhibition) at 10uM
1 | COc1ccccc1C(CC(=O)Nc1nccs1)c1ccco1 (stereo not drawn) | 2.68%
2 | Clc1ccc(C(c2ccccc2)N2CCN(c3ccccn3)CC2)cc1 (stereo not drawn) | -5.64%
3 | O=C(c1ccc2c3c(cccc13)CC2)C1CCCN(Cc2ccncc2)C1 (stereo not drawn) | -51.5%
4 | O=C(NN=C1C2CC3CC1CC(Cl)(C3)C2)c1cccs1 | 8.54%
5 | Cc1cc(N2CCN(C(=O)OC(C)(C)C)CC2)n2ncnc2n1 | -27.5%
6 | COC(=O)CN1C(=S)N(c2ccc(OC)cc2)C(=O)/C1=C/c1cccs1 | 34%
7 | COc1ccc(C(=O)N(Cc2ccccc2)c2cccc(C)c2)cc1S(=O)(=O)N1CCOCC1 | -35.8%
8 | CCC(=O)NC(C)C(c1cccs1)N1CCN(Cc2ccccc2)CC1 (stereo not drawn) | -11.6%
9 | CN(C(=O)C1CCC(=O)N(CCCN2CCCC2=O)C1)C(C1CC1)C1CC1 (stereo not drawn) | 12.1%
10 | O=C(/C=C/c1cccs1)NC(=S)Nc1ccc(C(=O)O)cc1 | 6.78%
11 | N#CC(Sc1ccccn1)c1ccc(Cl)cc1 (stereo not drawn) | -18.2%
12 | Cc1nc(-c2nc(-c3c(C(=O)NNC(=O)c4ccc(Cl)cc4)noc3C)cs2)cs1 | -35.1%
13 | O=C(CCCOc1ccccc1)N1CCc2ccccc2C1 | 0.877%
14 | Cc1cn2c(=O)c(C(=O)N3CCN(c4ccccc4F)CC3)cnc2s1 | -6.27%
15 | O=C(/C=C/c1ccco1)Nc1ccc2nc3n(c(=O)c2c1)CCCC3 | -8.17%
16 | CN(CC(=O)Nc1ccc(Cl)c(Cl)c1)C1CCCCC1.O=C(O)C(=O)O | -7.28%
17 | Cc1ccc(-c2cc(C(=O)O)c3cc(Br)ccc3n2)s1 | 16.7%
18 | Clc1nc(NCc2ccco2)nc(N2CCCCC2)n1 | 33.5%
19 | O=C(CSc1nnc(-c2ccccn2)n1Cc1ccco1)c1ccccc1 | -42.5%
20 | O=C(O)c1ccccc1N/N=C/c1cc(Br)cc(Br)c1O | 11.6%
21 | CN(CC1CCCN(CCc2cccc(C(F)(F)F)c2)C1)C(=O)c1ccco1 (stereo not drawn) | -69.2%
22 | COc1ccc(N2CCN(C(=O)C(=O)c3c(C)n(C)c4ccccc34)CC2)cc1 | 10.4%
23 | O=C1CC2(CCN(C(=O)c3c(F)cccc3F)CC2)Oc2ccccc21 | -34.2%
24 | CC(C(=O)NC(N)=O)N1C(=O)NC(c2ccccc2)(c2ccccc2)C1=O (stereo not drawn) | -14.9%
25 | COc1cnc(SC)nc1Nc1ccc(C#N)cc1 | -66.8%
26 | COc1ccc(CCC(C)Nc2ccc(F)c(F)c2)cc1 (stereo not drawn) | 5.47%
27 | CC(=O)Nc1cccc(NC(=O)c2cccc(OCc3ccccc3)c2)c1 | 10.6%

Row | SMILES | hERG current change (%, negative = inhibition) at 10uM
28 | CCN(Cc1ccccc1)C(=O)CCS(=O)(=O)c1cc2c(cc1Cl)NC(=O)CO2 | -50.7%
29 | Cc1nnc(SCC(=O)Nc2nccs2)n(N)c1=O | 19.4%
30 | COc1ccc(-n2nc(C(=O)NCC3CCCO3)c3ccccc3c2=O)cc1 (stereo not drawn) | 31.7%
31 | CCN(CC)CCCNC(=O)Cn1cnc2ccc(S(=O)(=O)N3CCC(C)CC3)cc2c1=O | -0.31%
32 | O=C1CC(=Nc2ccccc2)NN1c1ccccc1 | 23.1%
33 | CCOC(=O)C1CCN(C2CCN(Cc3nc(-c4ccccc4)no3)CC2)CC1 | -71.5%
34 | CC(C)C[C@@H](CO)N1CCN(CCCc2ccccc2)CCC1=O | -31.1%
35 | COc1ccc(S(=O)(=O)n2cnc3ccccc32)cc1.Cl | 13.4%
36 | Cc1cc2cc(CN(Cc3cccs3)C(=S)NCc3ccco3)c(=O)[nH]c2cc1C | -13.9%
37 | Clc1cccc(-c2cc3nc4c(c(N5CCOCC5)n3n2)CCCC4)c1 | -6.06%
38 | CN(C(=O)CSc1ncc(C(F)(F)F)cc1Cl)c1c(N)n(Cc2ccccc2)c(=O)[nH]c1=O | 8.25%
39 | CS(=O)(=O)Cc1ccc(C(=O)NC2CCN(Cc3ccccc3)C2)cc1 (stereo not drawn) | -5.28%
40 | N=c1c(C(=O)NCc2ccc3c(c2)OCO3)cc2c(=O)n3ccccc3nc2n1CC1CCCO1 (stereo not drawn) | -79.5%
41 | COc1ccccc1N/C=C/c1onc(C)c1[N+](=O)[O-] | 1.63%
42 | N#Cc1ccccc1NC(=O)CN1CCN(c2ccccn2)CC1 | -29.8%
43 | Cc1ccccc1-c1nnc(SCC(=O)NCc2ccc3c(c2)OCO3)n1C | -8.1%
44 | CC(C)(C)c1cc(NCCCn2ccnc2)n2ncc(-c3ccccc3)c2n1 | -18%
45 | CCCCOc1ccccc1C1NC(=O)NC(C)=C1C(=O)OCCOCC (stereo not drawn) | -8.27%
46 | CCN(CC)C(=O)c1csc(Nc2ccc(C)cc2)n1 | -34.8%
47 | COc1ccc(N2CC(C(=O)Nc3nc4ccc(F)cc4s3)CC2=O)c(OC)c1 (stereo not drawn) | -56.3%
48 | COc1ccc(-c2cn3c(C)c(C(=O)NC(C)C)sc3n2)cc1 | 6.65%
49 | CCn1c(Cc2ccccc2)nnc1SCC(=O)c1cccc([N+](=O)[O-])c1 | -24%
50 | COc1ccc(-n2c(-c3ccccc3)c[n+]3c2CCC3)cc1.[Br-] | -20.5%
51 | COc1cc(CNCCCN2CCOCC2)ccc1OCC(=O)Nc1cccc(C(F)(F)F)c1.Cl | -56.6%
52 | CCOc1ccc(NC(=O)NCc2ccc3c(c2)OCO3)cc1 | 9.08%
53 | O=C(NCc1ccc(F)cc1)C1CCCN(c2cnccn2)C1 (stereo not drawn) | -65%
54 | CCn1cc(C(=O)NCc2ccccc2OC)c(=O)c2ccc(C)nc21 | 17.6%
